Assay results published in PubChem BioAssay AID2117 (The Scripps Research Institute Molecular Screening Center, 2009).
Calls of active or inactive are those of the source. How the calls were made is not given here.

Tested on: VP16
Experiment: ROR modulator nuclear receptor reporter panel, late-stage follow-up, ROR modulator project, cell-based, luciferase reporter (AID 2117)
Conditions: fold change: ROR/LXR/VP16, max fold change, at 10 µM; inhibition: ROR/LXR/VP16, at 10 µM, stronger effect = higher value

| SMILES | fold change | inhibition |
| --- | --- | --- |
| O=S(=O)(Nc1ccc(C(O)(C(F)(F)F)C(F)(F)F)cc1)c1cccc2cccnc12 | 1.03 | 0% (inactive) |
| O=S(=O)(Nc1ccc(C(O)(C(F)(F)F)C(F)(F)F)cc1)c1cccc2ccccc12 | 0.95 | 5% (inactive) |
| CC(C)(C)c1ccc(S(=O)(=O)Nc2ccc(C(O)(C(F)(F)F)C(F)(F)F)cc2)cc1 | 0.9 | 10% (inactive) |
| COC(=O)c1sccc1S(=O)(=O)Nc1ccc(C(O)(C(F)(F)F)C(F)(F)F)cc1 | 0.94 | 6% |
| O=S(=O)(Nc1ccc(C(O)(C(F)(F)F)C(F)(F)F)cc1)c1ccc(Cl)c2nonc12 | 0.61 | 39% (inactive) |
| COc1cccc(S(=O)(=O)Nc2ccc(C(O)(C(F)(F)F)C(F)(F)F)cc2)c1 | 0.91 | 9% (inactive) |
